# Laboratory results as given in the supplement of paper PMC8728848.
# About 410 targets per protein were measured; listed, in parts, are those with the strongest signals and a random draw of the rest.
# Columns and labels:
# Assay in all cases: glycan array binding signal (z-score within array); higher = stronger binding
# Settings in all cases: glycan notation: IUPAC condensed, linker removed
# [1] = system: Gal(a1-3)Gal(b1-4)GlcNAc(b1-3)GalNAc
# Summary of the method: (§1)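 The binding signal is a Z-score computed within each array and averaged over linkers. Arrays of the same protein sequence at different concentrations or buffers were also averaged together. Data originate from 3228 arrays in the Consortium for Functional Glycomics database, kept only where the protein sequence was available.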
# [2] = system: Gal(a1-3)[Gal(a1-4)]Gal(b1-4)GlcNAc
# Summary of the method: as §1
# Gal(b1-2)Gal = system: Gal(b1-2)Gal
# Summary of the method: as §1
# [3] = system: Gal(b1-3)GalNAc(a1-3)[Fuc(a1-2)]Gal(b1-4)Glc
# Summary of the method: as §1
# [4] = system: Gal(a1-3)Gal(b1-4)GlcNAc(b1-6)GalNAc
# Summary of the method: as §1
# Gal(a1-6)Glc = system: Gal(a1-6)Glc
# Summary of the method: as §1
# Gal(a1-3)Gal(b1-4)GlcNAc = system: Gal(a1-3)Gal(b1-4)GlcNAc
# Summary of the method: as §1
# [5] = system: Gal(b1-3)GalNAc(a1-3)[Fuc(a1-2)]Gal(b1-4)GlcNAc
# Summary of the method: as §1
# Gal(b1-3)GalNAc = system: Gal(b1-3)GalNAc
# Summary of the method: as §1
# [6] = system: Gal(a1-3)Gal(b1-4)[Fuc(a1-3)]GlcNAc(b1-2)Man(a1-3)[Gal(a1-3)Gal(b1-4)[Fuc(a1-3)]GlcNAc(b1-2)Man(a1-6)]Man(b1-4)GlcNAc(b1-4)GlcNAc
# Summary of the method: as §1
# [7] = system: Gal(a1-3)Gal(b1-4)[Fuc(a1-3)]GlcNAc
# Summary of the method: as §1
# [8] = system: Gal(b1-3)GalNAc(b1-4)Gal(b1-4)Glc
# Summary of the method: as §1
# Gal(a1-3)Gal = system: Gal(a1-3)Gal
# Summary of the method: as §1
# Gal(a1-4)Gal(b1-4)GlcNAc = system: Gal(a1-4)Gal(b1-4)GlcNAc
# Summary of the method: as §1
# Gal(a1-4)Gal(b1-4)Glc = system: Gal(a1-4)Gal(b1-4)Glc
# Summary of the method: as §1
# Gal(a1-4)GlcNAc = system: Gal(a1-4)GlcNAc
# Summary of the method: as §1
# Gal(b1-3)GalNAc(b1-3)Gal = system: Gal(b1-3)GalNAc(b1-3)Gal
# Summary of the method: as §1
# [9] = system: Gal(b1-3)GalNAc(b1-3)Gal(a1-4)Gal(b1-4)Glc
# Summary of the method: as §1
# [10] = system: Gal(b1-3)GalNAc(b1-4)[Neu5Gc(a2-3)]Gal(b1-4)Glc
# Summary of the method: as §1
substance,measurement,setting,value
"BambL (Burhholderia ambifaria), Q0B4G1",glycan array binding signal (z-score),[1],-0.314
same,glycan array binding signal (z-score),[2],-0.316
same,glycan array binding signal (z-score),Gal(b1-2)Gal,-0.304
same,glycan array binding signal (z-score),[3],-0.278
"Wza (Escherichia coli), P0A930",glycan array binding signal (z-score),[4],3.84
same,glycan array binding signal (z-score),Gal(a1-6)Glc,3.12
"SpGH101 (Streptococcus pneumoniae), Q8DR60",glycan array binding signal (z-score),Gal(a1-3)Gal(b1-4)GlcNAc,-0.162
same,glycan array binding signal (z-score),[5],1.71
same,glycan array binding signal (z-score),[3],2.88
same,glycan array binding signal (z-score),Gal(b1-3)GalNAc,8.17
Actinohivin (Actinomycete K97),glycan array binding signal (z-score),Gal(a1-3)Gal(b1-4)GlcNAc,-0.163
same,glycan array binding signal (z-score),[6],0.092
same,glycan array binding signal (z-score),[5],-0.176
AgI/II Vhelical-GFP (Streptococcus mutans),glycan array binding signal (z-score),[6],-0.151
same,glycan array binding signal (z-score),[7],-0.245
same,glycan array binding signal (z-score),Gal(a1-6)Glc,-0.194
same,glycan array binding signal (z-score),[8],-0.139
LcI (Legionella pneumophila),glycan array binding signal (z-score),Gal(a1-3)Gal,-0.38
same,glycan array binding signal (z-score),Gal(a1-4)Gal(b1-4)GlcNAc,-0.363
same,glycan array binding signal (z-score),Gal(b1-2)Gal,4.02
Epa22,glycan array binding signal (z-score),Gal(a1-4)Gal(b1-4)Glc,-0.375
same,glycan array binding signal (z-score),Gal(a1-4)GlcNAc,10.5
same,glycan array binding signal (z-score),Gal(b1-3)GalNAc(b1-3)Gal,2.8
same,glycan array binding signal (z-score),[8],2.6
same,glycan array binding signal (z-score),Gal(b1-3)GalNAc,1.46
AgI/IIC123-GFP (Streptococcus mutans),glycan array binding signal (z-score),Gal(a1-4)GlcNAc,0.706
"GspB (Streptococcus gordonii), Q939N5",glycan array binding signal (z-score),[9],3.02
"MIC3-MAR1b (Eimeria tenella), B6VCV4",glycan array binding signal (z-score),[10],-0.47
